Bioassay records (PubChem BioAssay)
Hits are enriched below; roughly 3.2% of the tested compounds scored in any of these assays.
rCAG RNA binder: r(CAG) repeat RNA binding; TO-PRO-1 dye displacement fluorescence; inhibition, % at 3 µM; 1.3% of 370,000 active; AID 651821;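 active = inhibition above the plate cutoff, the mean of all test compounds on that plate plus 3 SD, cut at about 35% in these data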;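 also: higher means more dye released from RNA so lower well fluorescence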
PG9 binder: binds the HIV-1 gp120 antibody PG9; TR-FRET gp120-PG9 antibody binding; inhibition, % at 6.7 µM; 0.43% of 360,000 active; in the data active = inhibition above about 8.5%
MsrA inh: inhibits bovine methionine sulfoxide reductase A | inhibition, % at 15.5 µM | purified bovine MsrA, absorbance read-out | 0.75% of 360,000 active; in the data active = inhibition above about 4.5%
HGIII-sPLA2 inh: Blocks human group III sPLA2 activity. Q9NZ20. 0.56% of 370,000 active. inhibition, % at 12.2 µM. QFRET BODIPY PC-A2 liposome hydrolysis, fluorescence. AID 743126;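 active = inhibition above mean plus 3 SD of compounds lying within the high and low control bounds, cut at about 19% in these data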
Target sequence (Q9NZ20 whole entry, looked up): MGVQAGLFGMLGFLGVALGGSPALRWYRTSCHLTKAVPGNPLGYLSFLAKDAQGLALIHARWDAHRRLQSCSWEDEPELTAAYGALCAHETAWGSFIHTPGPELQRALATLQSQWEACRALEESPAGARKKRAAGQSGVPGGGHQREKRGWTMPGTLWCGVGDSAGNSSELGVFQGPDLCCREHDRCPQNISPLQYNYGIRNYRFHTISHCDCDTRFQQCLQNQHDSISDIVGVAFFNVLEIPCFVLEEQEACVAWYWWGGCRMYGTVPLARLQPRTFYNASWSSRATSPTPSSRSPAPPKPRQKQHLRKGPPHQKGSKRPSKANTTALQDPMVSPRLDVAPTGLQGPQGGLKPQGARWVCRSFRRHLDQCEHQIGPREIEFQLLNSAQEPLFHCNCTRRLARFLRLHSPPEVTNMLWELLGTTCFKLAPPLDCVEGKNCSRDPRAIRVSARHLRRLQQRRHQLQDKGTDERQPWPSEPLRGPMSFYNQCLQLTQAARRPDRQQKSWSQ
MsrA act: activates bovine MsrA enzyme; AID 602163; activation, % at 10.6 µM; 0.3% of 360,000 active; purified bovine MsrA, absorbance read-out; in the data active = activation above about 7.5%
PG9 bind confirm: PG9 antibody binding, confirmed. shares compounds with PG9 binder. TR-FRET PG9 antibody binding, biochemical. inhibition, % at 6.7 µM. 90% of 1,500 active. AID 651571; in the data active = inhibition above about 9%
PGV04 Ab binding: binds control antibody PGV04 in PG9 binder counter-screen; 95% of 1,500 active; TR-FRET PGV04 antibody-gp120 binding, biochemical; AID 651604; inhibition, % at 6.7 µM; shares compounds with PG9 binder; in the data active = inhibition above about 9.5%
A number is an active result.

How did COC(=O)[C@]1(C#N)CC(=O)N(Cc2ccc(Cl)cc2)[C@@H]1c1ccc(OC)cc1 do in these assays?
rCAG RNA binder: inactive; HGIII-sPLA2 inh: inactive

What do the screens show for `CCC1(CC)Cc2ccccc2-c2[nH]c(=S)[nH]c(=O)c21`?
rCAG RNA binder: inactive; PG9 binder: 17.4; MsrA inh: inactive; HGIII-sPLA2 inh: inactive; MsrA act: inactive; PG9 bind confirm: inactive; PGV04 Ab binding: inactive

What do the screens show for `COc1cccc(NC(=O)C/C(C)=N/NC(=O)c2ccccc2Cl)c1`?
rCAG RNA binder: inactive; PG9 binder: inactive; MsrA inh: inactive; HGIII-sPLA2 inh: inactive; MsrA act: inactive

How did Cc1cc(SCC(=O)Nc2ncc(Cl)cc2Cl)nc2ccccc12 do in these assays?
rCAG RNA binder: inactive; PG9 binder: 12.3; MsrA inh: inactive; HGIII-sPLA2 inh: inactive; MsrA act: inactive; PG9 bind confirm: 15.1; PGV04 Ab binding: 20.5

Results for CCOc1cc(OCC)cc(C(=O)NCc2ccco2)c1 ?
rCAG RNA binder: inactive; PG9 binder: 8.9; MsrA inh: inactive; HGIII-sPLA2 inh: inactive; MsrA act: inactive; PG9 bind confirm: inactive; PGV04 Ab binding: inactive

How did COCCNC(=O)/C(C#N)=C/c1ccc(OCc2ccccc2)cc1 do in these assays?
rCAG RNA binder: inactive; PG9 binder: inactive; MsrA inh: inactive; HGIII-sPLA2 inh: inactive; MsrA act: inactive

What do the screens show for `COc1ccc(C(C(=O)N(C)C2CCCC2)N(Cc2ccc(F)cc2)C(=O)c2ccc3ccccc3c2)cc1OC` (centres undefined)?
rCAG RNA binder: inactive; HGIII-sPLA2 inh: inactive

Results for CCOC(=O)c1cnc2c(Cl)cc(Cl)cc2c1NCCOCCO ?
rCAG RNA binder: inactive; PG9 binder: 13; MsrA inh: inactive; HGIII-sPLA2 inh: inactive; MsrA act: inactive; PG9 bind confirm: 9.7; PGV04 Ab binding: 12

Results for COc1ccc(-c2nsc(SCC(=O)Nc3cc(C)on3)n2)cc1 ?
rCAG RNA binder: inactive; PG9 binder: 42; MsrA inh: inactive; HGIII-sPLA2 inh: inactive; MsrA act: inactive; PG9 bind confirm: 41; PGV04 Ab binding: 55

What do the screens show for `COc1cc(OC)cc(-c2c(C#Cc3ccsc3)c3cc(-c4cc(OC)c(OC)c(OC)c4)ccc3n2C)c1`?
rCAG RNA binder: inactive; PG9 binder: inactive; MsrA inh: inactive; HGIII-sPLA2 inh: inactive; MsrA act: inactive

Results for Cc1cccc(C)c1NC(=O)Cn1nc(-c2ccc(Cl)s2)ccc1=O ?
rCAG RNA binder: inactive; PG9 binder: 11.1; MsrA inh: inactive; HGIII-sPLA2 inh: inactive; MsrA act: inactive; PG9 bind confirm: inactive; PGV04 Ab binding: inactive

How did O=C(COC(=O)c1ccccc1O)NC12CC3CC(CC(C3)C1)C2 do in these assays?
rCAG RNA binder: inactive; PG9 binder: inactive; MsrA inh: inactive; HGIII-sPLA2 inh: inactive; MsrA act: inactive

What do the screens show for `CCOC(=O)CC[C@@H]1CC[C@]2(CCCN(C(=O)c3ccccc3)C2)O1`?
rCAG RNA binder: inactive; HGIII-sPLA2 inh: inactive

What do the screens show for `COc1ccc(C2C(C(=O)c3ccc(C)o3)=C(O)C(=O)N2Cc2cccnc2)cc1` (centres undefined)?
rCAG RNA binder: inactive; PG9 binder: 13.2; MsrA inh: inactive; HGIII-sPLA2 inh: inactive; MsrA act: inactive; PG9 bind confirm: 22.5; PGV04 Ab binding: 28.8

What do the screens show for `Clc1ccc(CN2CCN(N=Cc3ccncc3)CC2)cc1`?
rCAG RNA binder: inactive; HGIII-sPLA2 inh: inactive

How did COc1ccc2c(c1)nc(-c1cccc(Br)c1)c(=O)n2C(c1ccccn1)c1nc2ccccc2[nH]1 (centres undefined) do in these assays?
rCAG RNA binder: inactive; PG9 binder: inactive; MsrA inh: inactive; HGIII-sPLA2 inh: inactive; MsrA act: inactive

Results for Cc1cccc(S(=O)(=O)Nc2cccc3c2C(=O)c2ccccc2-3)c1 ?
rCAG RNA binder: inactive; PG9 binder: 11.1; MsrA inh: inactive; HGIII-sPLA2 inh: inactive; MsrA act: inactive; PG9 bind confirm: 15.3; PGV04 Ab binding: 17.1

Results for CC(COc1ccccc1)CN1CCC(C(O)(c2ccccc2)c2ccccc2)CC1 (centres undefined) ?
rCAG RNA binder: inactive; HGIII-sPLA2 inh: inactive

Results for Cc1ccc(C(=O)C2=C(O)C(=O)N(Cc3cccnc3)C2c2ccc(OC(C)C)cc2)o1 (centres undefined) ?
rCAG RNA binder: inactive; PG9 binder: 35.4; MsrA inh: inactive; HGIII-sPLA2 inh: inactive; MsrA act: inactive; PG9 bind confirm: 43.9; PGV04 Ab binding: 49.9

How did CC(=O)c1ccc(NC(=O)c2ccccc2Sc2ncnc3sc(C)c(C)c23)cc1 do in these assays?
rCAG RNA binder: inactive; PG9 binder: inactive; MsrA inh: inactive; HGIII-sPLA2 inh: inactive; MsrA act: inactive

How did CCOC(=O)c1cnc2ccccc2c1NCCO do in these assays?
rCAG RNA binder: inactive; PG9 binder: inactive; MsrA inh: inactive; HGIII-sPLA2 inh: inactive; MsrA act: inactive

How did O=C(Nc1ccccc1)c1cccc(C(F)(F)F)c1 do in these assays?
rCAG RNA binder: inactive; PG9 binder: inactive; MsrA inh: inactive; HGIII-sPLA2 inh: inactive; MsrA act: inactive

Results for COc1ccc(NC(=O)C2CCCN(S(=O)(=O)c3ccc4[nH]c(=O)ccc4c3)C2)cc1 (centres undefined) ?
rCAG RNA binder: inactive; PG9 binder: 9.6; MsrA inh: inactive; HGIII-sPLA2 inh: inactive; MsrA act: inactive; PG9 bind confirm: 18; PGV04 Ab binding: 26

How did CC1(C(=O)NS(=O)(=O)c2cccc(C#N)c2)CCN1C(=O)Cc1ccccc1 (centres undefined) do in these assays?
rCAG RNA binder: inactive; PG9 binder: inactive; MsrA inh: inactive; HGIII-sPLA2 inh: inactive; MsrA act: inactive

Results for CC(C)c1nnc(NC(=O)c2ccc3ccccc3c2)s1 ?
rCAG RNA binder: inactive; PG9 binder: 11.2; MsrA inh: inactive; HGIII-sPLA2 inh: inactive; MsrA act: inactive; PG9 bind confirm: 18.3; PGV04 Ab binding: 32.2

How did Cc1sc2ncnc(Sc3ccccc3C(=O)O)c2c1C do in these assays?
rCAG RNA binder: inactive; PG9 binder: 31.1; MsrA inh: inactive; HGIII-sPLA2 inh: inactive; MsrA act: inactive; PG9 bind confirm: 37.2; PGV04 Ab binding: 46.4

How did CCn1c(CNC(=O)C2CCCCC2)cc2ccccc21 do in these assays?
rCAG RNA binder: inactive; PG9 binder: 32; MsrA inh: inactive; HGIII-sPLA2 inh: inactive; MsrA act: inactive; PG9 bind confirm: 16; PGV04 Ab binding: 23

Results for CCOC(=O)c1c(NC(=O)CSc2nc3cc(Cl)ccc3c(=O)n2Cc2ccco2)sc(C(=O)N(C)C)c1C ?
rCAG RNA binder: inactive; PG9 binder: 50.9; MsrA inh: inactive; HGIII-sPLA2 inh: inactive; MsrA act: inactive; PG9 bind confirm: 9.5; PGV04 Ab binding: 22.8
